From ChEMBL document CHEMBL3988442, “University of Dundee, Small-Polar-MMV Screening Library” (2021)
For some assays here: Measured potencies and affinities stand elsewhere.

Assays:
Design in all cases: scale not given: direction of the effect not stated beside the values
[1] = molecular target: Protein translocase subunit SecA (Escherichia coli (strain K12)) (UniProt P10408); experiment: Assay to Identify E. coli SecA ATPase Inhibitors; type: functional; conditions: 30 µM
[2] = molecular target: T1, Ubiquitin-activating enzyme e1, putative (Leishmania donovani (strain BPK282A1)) (UniProt E9BSI1); experiment: Leishmania donovani Ubiquitin Activating Enzyme (LdE1); type: functional; conditions: 30 µM
T1 sequence (whole entry): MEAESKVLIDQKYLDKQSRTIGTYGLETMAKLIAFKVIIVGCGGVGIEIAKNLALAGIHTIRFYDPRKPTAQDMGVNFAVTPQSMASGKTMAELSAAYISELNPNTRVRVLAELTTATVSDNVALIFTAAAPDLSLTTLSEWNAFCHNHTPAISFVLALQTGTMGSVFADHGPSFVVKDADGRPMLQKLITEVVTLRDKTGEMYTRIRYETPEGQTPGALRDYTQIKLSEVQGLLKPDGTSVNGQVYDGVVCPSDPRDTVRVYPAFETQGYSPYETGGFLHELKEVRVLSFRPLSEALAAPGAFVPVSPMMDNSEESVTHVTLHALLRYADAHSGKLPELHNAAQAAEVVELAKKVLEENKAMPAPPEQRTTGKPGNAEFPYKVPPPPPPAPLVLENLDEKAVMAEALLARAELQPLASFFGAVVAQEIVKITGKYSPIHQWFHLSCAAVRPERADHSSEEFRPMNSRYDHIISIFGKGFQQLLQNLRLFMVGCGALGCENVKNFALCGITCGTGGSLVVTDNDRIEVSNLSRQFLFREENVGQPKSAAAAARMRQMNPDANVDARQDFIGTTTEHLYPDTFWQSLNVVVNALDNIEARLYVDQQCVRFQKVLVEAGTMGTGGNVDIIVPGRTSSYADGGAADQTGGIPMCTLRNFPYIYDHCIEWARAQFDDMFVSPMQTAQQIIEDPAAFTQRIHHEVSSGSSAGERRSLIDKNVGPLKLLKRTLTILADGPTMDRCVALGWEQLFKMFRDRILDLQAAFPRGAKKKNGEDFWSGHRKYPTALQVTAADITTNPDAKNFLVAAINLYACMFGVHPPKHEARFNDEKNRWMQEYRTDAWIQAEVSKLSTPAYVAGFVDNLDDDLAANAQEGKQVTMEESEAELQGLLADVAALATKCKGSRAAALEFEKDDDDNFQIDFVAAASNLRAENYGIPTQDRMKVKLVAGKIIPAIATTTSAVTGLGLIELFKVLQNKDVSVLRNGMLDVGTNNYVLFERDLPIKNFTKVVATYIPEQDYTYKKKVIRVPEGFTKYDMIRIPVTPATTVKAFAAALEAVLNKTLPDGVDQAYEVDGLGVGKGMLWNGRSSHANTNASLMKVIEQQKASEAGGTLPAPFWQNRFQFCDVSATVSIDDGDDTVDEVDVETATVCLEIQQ

[3] = molecular target: T2, Aspartate--tRNA(Asp/Asn) ligase (Mycobacterium tuberculosis (strain ATCC 25618 / H37Rv)) (UniProt P9WFW3); experiment: Assay for Asp RNA synthetase-1 from Mycobacterium tuberculosis; type: functional; conditions: 30 µM; also: in the data most compounds retested in dose-response had high values
T2 sequence (whole entry): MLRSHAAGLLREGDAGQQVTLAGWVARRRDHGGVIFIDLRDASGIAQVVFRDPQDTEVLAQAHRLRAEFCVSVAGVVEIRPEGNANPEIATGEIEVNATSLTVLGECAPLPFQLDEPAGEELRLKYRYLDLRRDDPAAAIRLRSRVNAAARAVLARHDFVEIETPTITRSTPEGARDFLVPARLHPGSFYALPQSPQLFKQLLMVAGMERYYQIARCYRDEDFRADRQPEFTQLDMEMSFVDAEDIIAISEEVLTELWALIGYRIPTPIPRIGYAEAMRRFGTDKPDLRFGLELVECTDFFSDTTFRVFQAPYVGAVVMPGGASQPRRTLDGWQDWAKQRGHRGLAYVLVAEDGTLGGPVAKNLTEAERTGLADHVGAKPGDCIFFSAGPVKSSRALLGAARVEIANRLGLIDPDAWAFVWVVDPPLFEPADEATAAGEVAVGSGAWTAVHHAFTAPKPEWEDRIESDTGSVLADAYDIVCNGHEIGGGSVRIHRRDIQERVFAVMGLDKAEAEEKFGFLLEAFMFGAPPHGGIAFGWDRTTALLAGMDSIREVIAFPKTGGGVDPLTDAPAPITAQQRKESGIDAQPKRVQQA

[4] = molecular target: AMP-activated protein kinase, AMPK (Homo sapiens) (UniProt P54646+O43741+P54619+Q9UGJ0+Q9Y478+Q13131+Q9UGI9); experiment: AMP-dependent Kinase enzyme assay. An in vitro enzyme assay that detects ADP turnover that is directly proportional to AMPK activity. This uses naive AMPK that is activated during the assay with MK-8722; type: functional; conditions: 30 µM
[5] = molecular target: Sialic acid-binding Ig-like lectin 9 (Homo sapiens) (UniProt Q9Y336); experiment: Hs-Siglec9 ALPHAscreen SOP 20170721; conditions: 10 µM
Sialic acid-binding Ig-like lectin 9 (Homo sapiens), sequence (Q9Y336 whole entry): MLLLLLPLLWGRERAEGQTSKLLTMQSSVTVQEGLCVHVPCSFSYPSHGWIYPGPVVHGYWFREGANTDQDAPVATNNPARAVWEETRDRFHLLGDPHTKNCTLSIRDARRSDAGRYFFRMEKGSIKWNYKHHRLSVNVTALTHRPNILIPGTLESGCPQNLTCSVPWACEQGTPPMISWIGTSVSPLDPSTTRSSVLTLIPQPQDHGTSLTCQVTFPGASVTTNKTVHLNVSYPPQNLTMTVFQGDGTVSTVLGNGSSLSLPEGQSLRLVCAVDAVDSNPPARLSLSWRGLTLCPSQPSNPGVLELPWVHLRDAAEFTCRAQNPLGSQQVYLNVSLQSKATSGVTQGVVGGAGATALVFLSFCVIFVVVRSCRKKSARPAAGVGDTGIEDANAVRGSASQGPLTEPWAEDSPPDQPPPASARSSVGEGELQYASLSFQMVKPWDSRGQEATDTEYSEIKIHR

Trypanosoma cruzi = experiment: Trypanosoma cruzi phosphomannomutase and mannose-1-phosphate guanylyltransferase assay; type: functional; conditions: 10 µM
[6] = molecular target: T3, Arginase-2, mitochondrial (Homo sapiens) (UniProt P78540); experiment: in vitro enzyme assay to detect the production of urea directly proportional to the activity of Arginase II; type: functional; conditions: 33.3 µM; also: in the data most compounds retested in dose-response had high values
T3 sequence (whole entry): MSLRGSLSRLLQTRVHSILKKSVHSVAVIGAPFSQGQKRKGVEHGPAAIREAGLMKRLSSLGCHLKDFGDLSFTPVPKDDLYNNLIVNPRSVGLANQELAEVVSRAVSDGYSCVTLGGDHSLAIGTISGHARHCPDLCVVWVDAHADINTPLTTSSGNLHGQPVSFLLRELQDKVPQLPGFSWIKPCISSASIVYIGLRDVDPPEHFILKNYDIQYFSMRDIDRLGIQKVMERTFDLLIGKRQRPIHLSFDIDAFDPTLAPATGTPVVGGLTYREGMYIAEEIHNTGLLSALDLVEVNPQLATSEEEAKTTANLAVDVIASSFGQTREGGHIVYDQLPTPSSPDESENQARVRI

[7] = molecular target: T4, Proteasome subunit beta (Trypanosoma cruzi) (UniProt O96673); experiment: Trypanosoma cruzi proteasome chymotrypsin-like activity (TcProtChymo) assay.; also: in the data most compounds retested in dose-response had high values; type: functional; conditions: 9.37 µM
T4 sequence (whole entry): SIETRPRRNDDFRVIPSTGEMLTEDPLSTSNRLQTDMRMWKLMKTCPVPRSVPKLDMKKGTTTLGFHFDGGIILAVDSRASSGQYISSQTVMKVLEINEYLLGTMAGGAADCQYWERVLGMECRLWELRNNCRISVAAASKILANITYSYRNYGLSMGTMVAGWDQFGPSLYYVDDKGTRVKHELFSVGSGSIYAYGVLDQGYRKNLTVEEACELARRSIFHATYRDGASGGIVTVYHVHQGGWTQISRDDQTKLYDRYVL

Homo sapiens = species: Homo sapiens; experiment: To identify inhibition of the IFN signalling (Jak-Stat) pathway via expression of an eGFP reporter gene under the control of an IFN-stimulated response element (ISRE) containing MxA promoter.; type: functional; conditions: 30 µM
[8] = molecular target: Shiga toxin 2 (Escherichia coli O157:H7) (UniProt P09385+P09386); experiment: E. coli 0.157:H7 Shiga Toxin SOP - stx2 screening assay; type: functional; conditions: 30 µM
[9] = molecular target: T5, Tyrosyl-tRNA synthetase, putative (Trypanosoma cruzi (strain CL Brener)) (UniProt Q4DSP6); experiment: Trypanosoma cruzi tyrosyl tRNA synthetase (TcYRS) _High Tyrosine SOP; type: functional; conditions: 30 µM; also: in the data most compounds retested in dose-response had high values
T5 sequence (whole entry): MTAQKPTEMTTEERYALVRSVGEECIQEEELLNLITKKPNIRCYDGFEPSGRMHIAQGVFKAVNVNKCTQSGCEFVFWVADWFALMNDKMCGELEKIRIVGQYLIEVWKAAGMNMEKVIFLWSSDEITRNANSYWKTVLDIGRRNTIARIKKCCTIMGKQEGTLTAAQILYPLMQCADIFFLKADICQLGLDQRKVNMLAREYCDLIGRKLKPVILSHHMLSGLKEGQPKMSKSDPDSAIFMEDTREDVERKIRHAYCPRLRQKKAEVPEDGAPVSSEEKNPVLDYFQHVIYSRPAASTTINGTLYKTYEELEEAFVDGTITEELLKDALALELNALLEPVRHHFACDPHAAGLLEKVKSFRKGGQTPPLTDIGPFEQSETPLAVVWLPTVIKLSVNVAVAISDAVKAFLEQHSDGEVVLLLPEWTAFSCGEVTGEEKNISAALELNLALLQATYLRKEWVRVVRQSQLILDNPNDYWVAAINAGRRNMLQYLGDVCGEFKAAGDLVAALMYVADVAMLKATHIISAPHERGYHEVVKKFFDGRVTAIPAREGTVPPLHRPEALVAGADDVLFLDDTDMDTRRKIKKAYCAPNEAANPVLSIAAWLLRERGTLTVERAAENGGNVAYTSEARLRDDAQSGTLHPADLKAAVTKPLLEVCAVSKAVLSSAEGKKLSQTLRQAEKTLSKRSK

[10] = molecular target: T5, Tyrosyl-tRNA synthetase, putative (Trypanosoma cruzi (strain CL Brener)); experiment: Trypanosoma cruzi tyrosyl tRNA synthetase (TcYRS) SOP; type: functional; conditions: 30 µM
[11] = molecular target: Chromo domain-containing protein 1 (Saccharomyces cerevisiae (strain ATCC 204508 / S288c) (Baker's yeast)) (UniProt P32657); experiment: ScCHD-1 Enzyme Inhibition Assay; type: functional; conditions: 30 µM; also: in the data most compounds retested in dose-response had high values
Chromo domain-containing protein 1 (Saccharomyces cerevisiae (strain ATCC 204508 / S288c) (Baker's yeast)), sequence (P32657 whole entry, the tested form may be a part): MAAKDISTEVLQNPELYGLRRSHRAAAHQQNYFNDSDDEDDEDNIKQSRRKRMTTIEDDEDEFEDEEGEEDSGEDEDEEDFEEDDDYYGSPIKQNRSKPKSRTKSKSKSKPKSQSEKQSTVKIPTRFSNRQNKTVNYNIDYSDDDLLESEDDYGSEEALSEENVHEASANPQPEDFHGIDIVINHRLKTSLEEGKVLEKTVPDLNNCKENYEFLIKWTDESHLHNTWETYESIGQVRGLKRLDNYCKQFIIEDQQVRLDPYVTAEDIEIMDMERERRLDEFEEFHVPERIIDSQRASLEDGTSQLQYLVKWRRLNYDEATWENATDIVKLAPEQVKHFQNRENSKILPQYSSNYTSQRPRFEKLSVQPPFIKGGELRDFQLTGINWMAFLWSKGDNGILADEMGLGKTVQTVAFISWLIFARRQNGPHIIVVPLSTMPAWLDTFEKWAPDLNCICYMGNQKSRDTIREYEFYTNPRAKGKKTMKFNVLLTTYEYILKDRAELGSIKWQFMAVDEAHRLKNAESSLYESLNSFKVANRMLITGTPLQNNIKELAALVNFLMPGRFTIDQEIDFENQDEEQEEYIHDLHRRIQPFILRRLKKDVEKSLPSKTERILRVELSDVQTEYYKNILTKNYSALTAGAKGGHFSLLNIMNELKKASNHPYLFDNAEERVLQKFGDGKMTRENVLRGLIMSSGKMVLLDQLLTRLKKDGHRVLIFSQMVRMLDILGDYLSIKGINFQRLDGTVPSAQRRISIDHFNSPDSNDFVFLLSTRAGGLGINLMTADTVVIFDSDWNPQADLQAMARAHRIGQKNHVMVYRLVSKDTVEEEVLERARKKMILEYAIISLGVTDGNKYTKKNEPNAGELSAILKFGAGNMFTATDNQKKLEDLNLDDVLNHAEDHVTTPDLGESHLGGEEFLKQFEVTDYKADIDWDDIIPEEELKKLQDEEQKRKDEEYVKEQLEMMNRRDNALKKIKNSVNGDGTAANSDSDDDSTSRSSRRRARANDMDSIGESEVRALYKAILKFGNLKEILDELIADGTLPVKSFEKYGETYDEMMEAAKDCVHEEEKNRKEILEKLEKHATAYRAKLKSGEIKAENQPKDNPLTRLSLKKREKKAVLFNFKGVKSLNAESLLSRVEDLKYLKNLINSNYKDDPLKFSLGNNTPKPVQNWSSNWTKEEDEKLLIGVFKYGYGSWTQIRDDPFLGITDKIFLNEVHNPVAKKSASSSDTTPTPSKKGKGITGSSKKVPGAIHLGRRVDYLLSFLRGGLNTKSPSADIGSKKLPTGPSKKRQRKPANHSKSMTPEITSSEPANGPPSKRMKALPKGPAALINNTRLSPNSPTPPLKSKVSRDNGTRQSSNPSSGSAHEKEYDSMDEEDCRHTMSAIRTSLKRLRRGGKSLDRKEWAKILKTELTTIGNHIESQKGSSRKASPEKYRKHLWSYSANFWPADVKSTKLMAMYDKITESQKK

Protein translocase subunit SecA (Escherichia coli (strain K12)), sequence (P10408 whole entry): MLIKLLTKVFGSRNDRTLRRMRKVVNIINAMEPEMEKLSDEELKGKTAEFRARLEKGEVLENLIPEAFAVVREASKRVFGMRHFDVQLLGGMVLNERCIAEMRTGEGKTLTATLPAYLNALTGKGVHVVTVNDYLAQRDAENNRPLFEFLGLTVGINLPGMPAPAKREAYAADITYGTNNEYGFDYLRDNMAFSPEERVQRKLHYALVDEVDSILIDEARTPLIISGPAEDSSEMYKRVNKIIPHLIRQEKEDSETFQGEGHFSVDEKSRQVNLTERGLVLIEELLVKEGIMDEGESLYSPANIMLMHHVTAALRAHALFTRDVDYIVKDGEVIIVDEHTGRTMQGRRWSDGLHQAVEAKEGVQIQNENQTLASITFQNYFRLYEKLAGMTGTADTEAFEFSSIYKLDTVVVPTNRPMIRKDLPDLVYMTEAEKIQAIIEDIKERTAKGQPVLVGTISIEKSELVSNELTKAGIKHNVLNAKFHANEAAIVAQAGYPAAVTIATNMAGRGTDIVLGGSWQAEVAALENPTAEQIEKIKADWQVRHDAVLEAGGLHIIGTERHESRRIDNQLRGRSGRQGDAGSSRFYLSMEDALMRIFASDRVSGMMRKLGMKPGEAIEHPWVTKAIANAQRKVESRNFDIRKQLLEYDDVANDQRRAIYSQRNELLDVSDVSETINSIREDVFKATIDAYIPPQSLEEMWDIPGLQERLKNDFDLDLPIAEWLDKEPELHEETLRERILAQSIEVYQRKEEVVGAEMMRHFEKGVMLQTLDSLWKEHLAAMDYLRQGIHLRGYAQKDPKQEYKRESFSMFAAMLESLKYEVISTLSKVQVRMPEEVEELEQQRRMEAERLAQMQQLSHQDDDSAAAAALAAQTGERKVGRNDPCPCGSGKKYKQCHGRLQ

| SMILES | Percent Effect [1] [%] | Percent Effect [2] [%] | Percent Effect [3] [%] | Percent Effect [4] [%] | Percent Effect [5] [%] | Percent Effect (Trypanosoma cruzi) [%] | Percent Effect [6] [%] | Percent Effect [7] [%] | Percent Effect (Homo sapiens) [%] | Percent Effect [8] [%] | Percent Effect [9] [%] | Percent Effect [10] [%] | Percent Effect [11] [%] |
| --- | --- | --- | --- | --- | --- | --- | --- | --- | --- | --- | --- | --- | --- |
| CN(C)c1nccc(N2CCO[C@H]3CN(Cc4ccsc4)C[C@H]32)n1 | -0.682 | 8.22 | -1.5 | 2.33 | 8.35 | 1.59 | -0.399 | 19.9 | 2.38 | -97.8 | 8.33 | 13.6 | -5.92 |
| CC(C)c1nc(N2CCN3CCCC3C2)c2cnn(C)c2n1 (stereo not given) | -0.588 | 8.22 | 4.74 | -0.789 | 7.41 | 1.98 | -6.79 | 8.82 | -37.1 | -16.2 | 8.33 | 16.1 | -6.37 |
| O=C1CC2(CCN(Cc3ccccn3)C2)CN1c1cncnc1 (stereo not given) | -0.821 | 0 | -1.45 | 2.73 | -3.03 | -1.66 | 0.319 | 16.1 | -0.29 | -1.07 | 2.16 | 5.13 | 5.33 |
| Cc1nc(NCC2CC2)nc2c1COCC21CCN(C)C1 (stereo not given) | -1.26 | 18.7 | -1.49 | 0.667 | -4.41 | 2.17 | 46.4 | 19.1 | 2.6 | 2.88 | 4.25 | 16.7 | -6.2 |
| Cc1nc(N(C)C)nc2c1COCC21CCN(CC2CC2)C1 (stereo not given) | -3.83 | -8.11 | 3.96 | -0.232 | 1.53 | -5.86 | 1.25 | 7.18 | 4.17 | -14.2 | 6.93 | 6.1 | -5.03 |
